Here are results for eight compounds from PubChem BioAssay (NCI).

Each structure is given as a SMILES string. The panel holds about 83,000 compounds, 20% with a hit somewhere; the sample as a whole holds those more often.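 A percent growth of 40 corresponds to 60% growth inhibition; 0 means no net growth; -100 means all cells died. Active threshold: below 10.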 A number with no mark means an inactive call. Calls of active or inactive are those of the source.

Among the test systems are SK-MEL-2 melanoma; EKVX NSCLC; SN12C renal; UO-31 renal; TK-10 renal; ACHN renal; CAKI-1 renal; A498 renal; CCRF-CEM leukemia; MOLT-4 leukemia; RPMI-8226 leukemia; OVCAR-8 ovarian; OVCAR-5 ovarian; OVCAR-4 ovarian; SK-OV-3 ovarian; IGROV1 ovarian; OVCAR-3 ovarian; HS 578T breast; NCI/ADR-RES ovarian.
Common to all, as to test: NCI-60 one-dose screen, 48 h (100 = growth as untreated, 0 = no growth, -100 = all killed)
Details in all cases: 10 µM unless noted

`CC(C)n1nc(C#Cc2cccc(NC(=O)c3cccc(C(F)(F)F)c3)c2)c2c(N)ncnc21`: the growth in the experiment on SK-MEL-2 melanoma is -65.2% (active); with EKVX NSCLC it was 1.52% (active); in the experiment on SN12C renal it was -8.6% (active); with UO-31 renal it was -51.4% (active); in the experiment with TK-10 renal, -56.8% (active); in the experiment with ACHN renal, -31.9% (active). For the same compound, the growth in the experiment with CAKI-1 renal is -40.9% (active); with A498 renal it was -80.6% (active); in the experiment on CCRF-CEM leukemia, 11.8%; with MOLT-4 leukemia, 2.57% (active); with RPMI-8226 leukemia, -11.8% (active); with OVCAR-8 ovarian, -12.7% (active). Further, the growth in the experiment on OVCAR-5 ovarian was -27.5% (active); in the experiment with OVCAR-4 ovarian it was 11.4%; in the experiment with SK-OV-3 ovarian, -51.6% (active); with IGROV1 ovarian, -61.6% (active); with OVCAR-3 ovarian, 1.38% (active); in the experiment on HS 578T breast, -31.2% (active). Further, in the experiment with NCI/ADR-RES ovarian, the growth was -13% (active).
With `Cc1nc2ccc(C(=O)NCc3cc(C(=O)O)c(C)o3)cc2nc1C`, the growth in the experiment on SK-MEL-2 melanoma was 102%; with EKVX NSCLC, 105%; in the experiment on SN12C renal, 96.5%; in the experiment on UO-31 renal, 82.8%; with TK-10 renal it was 97.6%; in the experiment with ACHN renal, 99.4%. Also, the growth in the experiment on CAKI-1 renal is 86.2%; in the experiment on A498 renal, 106%; in the experiment on CCRF-CEM leukemia, 97.1%; in the experiment with MOLT-4 leukemia, 106%; in the experiment with RPMI-8226 leukemia it was 108%; with OVCAR-8 ovarian, 96.6%. The growth in the experiment on OVCAR-5 ovarian is 99.7%; in the experiment with OVCAR-4 ovarian it was 95.4%; in the experiment on SK-OV-3 ovarian it was 80.2%; with IGROV1 ovarian, 106%; with OVCAR-3 ovarian, 101%; with HS 578T breast it was 96.8%. Further, in the experiment with NCI/ADR-RES ovarian, the growth is 106%.
In the case of `c1ccc2c(c1)ncn2-c1nc2ccccc2n2c1nc1ccccc12`, the growth in the experiment on SK-MEL-2 melanoma is 104%; in the experiment on EKVX NSCLC, 61.8%; in the experiment on SN12C renal, 85.9%; with UO-31 renal, 48%; with TK-10 renal, 79.6%; in the experiment with ACHN renal, 63.1%. Moreover, the growth is 62.3% in the experiment with CAKI-1 renal; 82.4% in the experiment with A498 renal; 80.6% in the experiment with CCRF-CEM leukemia; 80.3% with MOLT-4 leukemia; 81.7% in the experiment with RPMI-8226 leukemia; 80.5% with OVCAR-8 ovarian. The growth is 81% in the experiment on OVCAR-5 ovarian; 67.9% with OVCAR-4 ovarian; 69.2% with SK-OV-3 ovarian; 51.4% in the experiment on IGROV1 ovarian; 89.6% with OVCAR-3 ovarian; 83.8% in the experiment on HS 578T breast. In addition, in the experiment with NCI/ADR-RES ovarian, the growth is 87%.
Consider `COc1ccc(CN2C(=O)/C(=C\c3cc(OC)c(OC)c(OC)c3)c3ccccc32)cc1`, for which the growth in the experiment on SK-MEL-2 melanoma was -41% (active); in the experiment on EKVX NSCLC, 5.9% (active); in the experiment on SN12C renal, 12.8%; with UO-31 renal, 5.84% (active); in the experiment on TK-10 renal, 25.2%; in the experiment with ACHN renal, -59.5% (active). The growth is -53.9% (active) in the experiment with CAKI-1 renal; 52.7% in the experiment with A498 renal; 5.62% (active) in the experiment with CCRF-CEM leukemia; 1.82% (active) in the experiment with MOLT-4 leukemia; -31.1% (active) in the experiment with RPMI-8226 leukemia; -7.07% (active) in the experiment with OVCAR-8 ovarian. The growth in the experiment with OVCAR-5 ovarian was 31%; in the experiment with OVCAR-4 ovarian, 23.3%; in the experiment with SK-OV-3 ovarian, 34%; in the experiment on IGROV1 ovarian, -22.7% (active); in the experiment on OVCAR-3 ovarian, -63.2% (active); in the experiment on NCI/ADR-RES ovarian, 2.38% (active).
On to `N#Cc1cccc(-c2nc3ccccn3c2NCCN2CCOCC2)c1`, for which the growth is 100% with SK-MEL-2 melanoma; 104% with EKVX NSCLC; 96% with SN12C renal; 73.3% in the experiment with UO-31 renal; 101% in the experiment with TK-10 renal; 98.3% with ACHN renal. Besides, the growth in the experiment with CAKI-1 renal was 85.1%; in the experiment on A498 renal it was 99.1%; with CCRF-CEM leukemia it was 92.5%; with MOLT-4 leukemia, 96.5%; in the experiment with RPMI-8226 leukemia, 90.4%; with OVCAR-8 ovarian, 90.7%. The growth in the experiment on OVCAR-5 ovarian was 94.4%; in the experiment on OVCAR-4 ovarian, 30%; with SK-OV-3 ovarian it was 86.3%; in the experiment with OVCAR-3 ovarian, 96.9%; in the experiment on NCI/ADR-RES ovarian it was 98.2%.
As for `COc1ccc(-c2nc3sccn3c2/C=C/C(=O)c2c[nH]c3ccccc23)cc1`, the growth was 90.9% in the experiment with SK-MEL-2 melanoma; 58.3% in the experiment on EKVX NSCLC; 71.7% in the experiment with SN12C renal; 82.7% with UO-31 renal; 73% in the experiment with TK-10 renal; 40.6% in the experiment on ACHN renal. The growth is 49.6% in the experiment on CAKI-1 renal; 68.2% in the experiment with A498 renal; 90.9% in the experiment on CCRF-CEM leukemia; -5.59% (active) in the experiment on MOLT-4 leukemia; 154% in the experiment on RPMI-8226 leukemia; 63.9% with OVCAR-8 ovarian. For the same compound, the growth in the experiment on OVCAR-5 ovarian is 63.5%; in the experiment on OVCAR-4 ovarian, 42.6%; in the experiment with SK-OV-3 ovarian, 79.6%; in the experiment on IGROV1 ovarian, 79.2%; in the experiment with OVCAR-3 ovarian it was 68.1%; in the experiment with HS 578T breast it was 74.9%. The growth in the experiment on NCI/ADR-RES ovarian was 59.1%.
Take `O=C1N/C(=N/O)S/C1=C/c1cn(-c2ccccc2)nc1-c1ccccc1`: the growth with SK-MEL-2 melanoma is 100%; in the experiment with EKVX NSCLC, 87.7%; in the experiment on SN12C renal it was 96.1%; in the experiment with UO-31 renal it was 57.5%; in the experiment with TK-10 renal, 108%; in the experiment with ACHN renal it was 100%. The growth in the experiment with CAKI-1 renal is 77.2%; with A498 renal it was 85.6%; in the experiment on CCRF-CEM leukemia, 91.6%; with MOLT-4 leukemia, 91.9%; in the experiment with RPMI-8226 leukemia it was 98.8%; in the experiment with OVCAR-8 ovarian, 89.9%. The growth is 109% in the experiment with OVCAR-5 ovarian; 111% in the experiment on OVCAR-4 ovarian; 77.6% in the experiment on SK-OV-3 ovarian; 77.4% in the experiment on IGROV1 ovarian; 93% in the experiment on OVCAR-3 ovarian; 83.1% in the experiment with HS 578T breast. Moreover, the growth in the experiment on NCI/ADR-RES ovarian is 99.8%.
As to `O=C(CCCCCCCn1cc(-c2cccnc2)nn1)Nc1ccccc1-c1ccccc1`, the growth is 87.9% with SK-MEL-2 melanoma; 64.9% in the experiment with EKVX NSCLC; 25.8% with SN12C renal; 62% in the experiment with UO-31 renal; 84% with TK-10 renal; 54.8% in the experiment on ACHN renal. Further, the growth was 17% in the experiment on CAKI-1 renal; 83.3% in the experiment on A498 renal; 59.9% in the experiment on CCRF-CEM leukemia; 47.4% in the experiment with MOLT-4 leukemia; 30.5% in the experiment with RPMI-8226 leukemia; 20% in the experiment with OVCAR-8 ovarian. In addition, the growth with OVCAR-5 ovarian was 62.6%; in the experiment on OVCAR-4 ovarian, 41.7%; in the experiment with SK-OV-3 ovarian, 61.7%; in the experiment with IGROV1 ovarian it was 28.3%; in the experiment with OVCAR-3 ovarian, 48.8%; with HS 578T breast, 66.4%. Besides, the growth in the experiment with NCI/ADR-RES ovarian is 24.1%.
